# Out of some 5,500 compounds screened, about 2,000 (36%) were called active. About 18% were inconclusive and are not listed. This is one part of the list. A number with no mark means an inactive call. Rule as the data show it: active = normalized growth mostly below about 0.91 (no sharp cut-off); inconclusive = no clear call, values can overlap the other calls; inactive = mostly above about 0.92.
# Experiment: chemical genetic growth profiling, strain panel (AID 1159580);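 also: tested at 20 µM; growth read once vehicle control cultures reached saturation at 30 °C; 1 = growth at the plate median or of vehicle wells; lower values mean less growth of the strain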
# Details: growth OD
# [1] = S. cerevisiae deletion strains, locus YAL013W, strain DEP1, hits give low values
# [2] = S. cerevisiae deletion strains, locus YBR229C, strain ROT2, hits give low values
# [3] = S. cerevisiae deletion strains, locus YDL101C, strain DUN1, hits give low values
# [4] = S. cerevisiae deletion strains, locus YDR150W, strain NUM1, hits give low values
# [5] = S. cerevisiae deletion strains, locus YEL061C, strain CIN8, hits give low values
# [6] = S. cerevisiae deletion strains, locus YGR078C, strain PAC10, hits give low values
# [7] = S. cerevisiae deletion strains, locus YHR030C, strain SLT2, hits give low values
# [8] = S. cerevisiae deletion strains, locus YHR087W, strain rtc3, hits give low values
# [9] = S. cerevisiae deletion strains, locus YJR043C, strain POL32, hits give low values
# [10] = S. cerevisiae deletion strains, locus YJR075W, strain HOC1, hits give low values
# [11] = S. cerevisiae deletion strains, locus YKL190W, strain CNB1, hits give low values
# [12] = S. cerevisiae deletion strains, locus YLR039C, strain RIC1, hits give low values
# [13] = S. cerevisiae deletion strains, locus YLR058C, strain SHM2 (second series), hits give low values
# [14] = S. cerevisiae deletion strains, locus YLR085C, strain ARP6, hits give low values
# [15] = S. cerevisiae deletion strains, locus YLR262C, strain YPT6, hits give low values
# [16] = S. cerevisiae deletion strains, locus YML094W, strain GIM5, hits give low values
# [17] = S. cerevisiae deletion strains, locus YMR219W, strain ESC1, hits give low values
# [18] = S. cerevisiae deletion strains, locus YMR263W, strain SAP30, hits give low values
# [19] = S. cerevisiae deletion strains, locus YNL153C, strain GIM3, hits give low values
# [20] = S. cerevisiae deletion strains, locus YNL298W, strain CLA4 (second series), hits give low values
# [21] = S. cerevisiae deletion strains, locus YNL322C, strain KRE1, hits give low values
# [22] = S. cerevisiae deletion strains, locus YNR030W, strain Alg12, hits give low values
# [23] = S. cerevisiae deletion strains, locus YPL055C, strain LGE1, hits give low values
# [24] = S. cerevisiae deletion strains, locus YPR135W, strain CTF4, hits give low values
# [25] = S. cerevisiae strains, strain wild type, hits give low values
smiles,measurement,setting,value
NC(N)=NC(N)=Nc1ccccc1C(F)(F)F,normalized growth,[1],0.987
same,normalized growth,[2],0.982
same,normalized growth,"S. cerevisiae deletion strains, locus YCL061C, strain MRC1, hits give low values",1.01
same,normalized growth,[3],0.969
same,normalized growth,[4],0.895
same,normalized growth,[5],0.993
same,normalized growth,[6],0.979
same,normalized growth,[7],0.935
same,normalized growth,[8],0.966
same,normalized growth,[9],0.998
same,normalized growth,[10],1.01
same,normalized growth,[11],0.997
same,normalized growth,[12],0.989
same,normalized growth,[13],0.982
same,normalized growth,[14],1.01
same,normalized growth,[15],0.997
same,normalized growth,[16],0.923
same,normalized growth,[17],0.987
same,normalized growth,[18],1.06
same,normalized growth,"S. cerevisiae deletion strains, locus YNL128W, strain TEP1, hits give low values",0.984
same,normalized growth,[19],1.02
same,normalized growth,[20],0.938
same,normalized growth,[21],0.993
same,normalized growth,[22],0.983
same,normalized growth,[23],0.962
same,normalized growth,[24],0.922
same,normalized growth,[25],0.986
CCOC(=O)c1sc(S(C)=NC(=O)Nc2ccc(Cl)cc2)c2c1CCC=C2 (stereo unspecified),normalized growth,"S. cerevisiae deletion strains, locus YAR019C, strain CDC15, hits give low values",0.985
same,normalized growth,"S. cerevisiae deletion strains, locus YBL105C, strain PKC1, hits give low values",0.974
same,normalized growth,"S. cerevisiae deletion strains, locus YBR135W, strain CKS1, hits give low values",0.974
same,normalized growth,"S. cerevisiae deletion strains, locus YBR136W, strain MEC1, hits give low values",0.974
same,normalized growth,"S. cerevisiae deletion strains, locus YBR160W, strain CDC28, hits give low values",0.978
same,normalized growth,"S. cerevisiae deletion strains, locus YDL017W, strain CDC7, hits give low values",0.979
same,normalized growth,"S. cerevisiae deletion strains, locus YDL028C, strain MPS1, hits give low values",0.971
same,normalized growth,[3],0.97
same,normalized growth,"S. cerevisiae deletion strains, locus YDL108W, strain KIN28, hits give low values",0.972
same,normalized growth,"S. cerevisiae deletion strains, locus YDL132W, strain cdc53, hits give low values",0.965
same,normalized growth,"S. cerevisiae deletion strains, locus YDL214C, strain PRR2, hits give low values",0.922
same,normalized growth,"S. cerevisiae deletion strains, locus YDR052C, strain DBF4, hits give low values",0.981
same,normalized growth,"S. cerevisiae deletion strains, locus YDR054C, strain cdc34, hits give low values",0.974
same,normalized growth,"S. cerevisiae deletion strains, locus YDR226W, strain ADK1, hits give low values",0.963
same,normalized growth,"S. cerevisiae deletion strains, locus YDR477W, strain SNF1, hits give low values",0.937
same,normalized growth,"S. cerevisiae deletion strains, locus YER123W, strain YCK3, hits give low values",0.923
same,normalized growth,"S. cerevisiae deletion strains, locus YER133W, strain GLC7, hits give low values",0.945
same,normalized growth,"S. cerevisiae deletion strains, locus YFL009W, strain cdc4, hits give low values",0.973
same,normalized growth,"S. cerevisiae deletion strains, locus YFL029C, strain CAK1, hits give low values",0.977
same,normalized growth,"S. cerevisiae deletion strains, locus YFR003C, strain YPI1, hits give low values",0.976
same,normalized growth,"S. cerevisiae deletion strains, locus YFR019W, strain FAB1, hits give low values",0.94
same,normalized growth,"S. cerevisiae deletion strains, locus YFR028C, strain CDC14, hits give low values",0.975
same,normalized growth,"S. cerevisiae deletion strains, locus YGR040W, strain KSS1, hits give low values",0.922
same,normalized growth,"S. cerevisiae deletion strains, locus YGR052W, strain FMP48, hits give low values",0.954
same,normalized growth,"S. cerevisiae deletion strains, locus YGR092W, strain DBF2, hits give low values",0.947
same,normalized growth,[7],1.05
same,normalized growth,"S. cerevisiae deletion strains, locus YHR079C, strain IRE1, hits give low values",1.01
same,normalized growth,"S. cerevisiae deletion strains, locus YHR082C, strain KSP1, hits give low values",1.02
same,normalized growth,"S. cerevisiae deletion strains, locus YHR205W, strain SCH9, hits give low values",0.959
same,normalized growth,"S. cerevisiae deletion strains, locus YIL147C, strain SLN1, hits give low values",0.968
same,normalized growth,"S. cerevisiae deletion strains, locus YJL095W, strain BCK1, hits give low values",0.963
same,normalized growth,"S. cerevisiae deletion strains, locus YJL128C, strain PBS2, hits give low values",0.94
same,normalized growth,"S. cerevisiae deletion strains, locus YJL157C, strain FAR1, hits give low values",0.941
same,normalized growth,"S. cerevisiae deletion strains, locus YJR016C, strain ILV3, hits give low values",0.976
same,normalized growth,"S. cerevisiae deletion strains, locus YJR066W, strain TOR1 (second series), hits give low values",0.923
same,normalized growth,"S. cerevisiae deletion strains, locus YJR066W, strain TOR1, hits give low values",1.02
same,normalized growth,"S. cerevisiae deletion strains, locus YKL048C, strain ELM1, hits give low values",0.96
same,normalized growth,"S. cerevisiae deletion strains, locus YKL067W, strain YNK1, hits give low values",0.938
same,normalized growth,"S. cerevisiae deletion strains, locus YKL101W, strain HSL1, hits give low values",0.902
same,normalized growth,"S. cerevisiae deletion strains, locus YKL193C, strain SDS22, hits give low values",0.974
same,normalized growth,"S. cerevisiae deletion strains, locus YKL203C, strain TOR2, hits give low values",1.02
same,normalized growth,"S. cerevisiae deletion strains, locus YLR113W, strain HOG1, hits give low values",0.859 (active)
same,normalized growth,"S. cerevisiae deletion strains, locus YLR133W, strain CKI1, hits give low values",0.926
same,normalized growth,"S. cerevisiae deletion strains, locus YLR403W, strain SFP1, hits give low values",0.953
same,normalized growth,"S. cerevisiae deletion strains, locus YML070W, strain DAK1, hits give low values",0.916
same,normalized growth,"S. cerevisiae deletion strains, locus YMR001C, strain CDC5, hits give low values",0.978
same,normalized growth,"S. cerevisiae deletion strains, locus YMR205C, strain PFK2 (second series), hits give low values",0.951
same,normalized growth,"S. cerevisiae deletion strains, locus YMR277W, strain FCP1, hits give low values",0.974
same,normalized growth,"S. cerevisiae deletion strains, locus YNL006W, strain LST8, hits give low values",0.982
same,normalized growth,"S. cerevisiae deletion strains, locus YNL020C, strain ARK1, hits give low values",0.93
same,normalized growth,"S. cerevisiae deletion strains, locus YNL161W, strain CBK1, hits give low values",0.978
same,normalized growth,"S. cerevisiae deletion strains, locus YNL183C, strain NPR1, hits give low values",1
same,normalized growth,"S. cerevisiae deletion strains, locus YNL207W, strain RIO2, hits give low values",0.968
same,normalized growth,"S. cerevisiae deletion strains, locus YNL222W, strain SSU72, hits give low values",0.975
same,normalized growth,"S. cerevisiae deletion strains, locus YNL307C, strain MCK1 (second series), hits give low values",0.951
same,normalized growth,"S. cerevisiae deletion strains, locus YOL078W, strain AVO1, hits give low values",0.96
same,normalized growth,"S. cerevisiae deletion strains, locus YOL136C, strain PFK27, hits give low values",0.895
same,normalized growth,"S. cerevisiae deletion strains, locus YOR061W, strain CKA2, hits give low values",0.945
same,normalized growth,"S. cerevisiae deletion strains, locus YOR119C, strain RIO1, hits give low values",0.998
same,normalized growth,"S. cerevisiae deletion strains, locus YOR231W, strain MKK1, hits give low values",0.894
same,normalized growth,"S. cerevisiae deletion strains, locus YOR329C, strain SCD5, hits give low values",0.976
same,normalized growth,"S. cerevisiae deletion strains, locus YPL031C, strain PHO85, hits give low values",0.94
same,normalized growth,"S. cerevisiae deletion strains, locus YPL153C, strain RAD53, hits give low values",0.953
same,normalized growth,"S. cerevisiae deletion strains, locus YPL204W, strain HRR25, hits give low values",0.9
same,normalized growth,"S. cerevisiae deletion strains, locus YPL209C, strain IPL1, hits give low values",0.968
same,normalized growth,"S. cerevisiae deletion strains, locus YPL256C, strain CLN2, hits give low values",0.999
same,normalized growth,"S. cerevisiae deletion strains, locus YPR025C, strain CCL1, hits give low values",0.981
same,normalized growth,"S. cerevisiae deletion strains, locus YPR106W, strain ISR1, hits give low values",0.962
same,normalized growth,"S. cerevisiae deletion strains, locus YPR111W, strain DBF20, hits give low values",0.985
same,normalized growth,"S. cerevisiae deletion strains, strain NNK1, hits give low values",0.961
same,normalized growth,"S. cerevisiae deletion strains, strain TSCII, hits give low values",0.97
CCOC(=O)c1sc2sc(C(=O)c3ccc(Cl)cc3)c(C)c2c1C,normalized growth,[1],1
same,normalized growth,[2],1.03
same,normalized growth,[3],1
same,normalized growth,"S. cerevisiae deletion strains, locus YDL134C, strain PPH21, hits give low values",1.01
same,normalized growth,[4],0.91
same,normalized growth,[5],1.02
same,normalized growth,[6],1.01
same,normalized growth,[7],1.1
same,normalized growth,[8],1.01
same,normalized growth,[9],0.991
same,normalized growth,[10],1.03
same,normalized growth,[11],1.02
same,normalized growth,[12],1.06
same,normalized growth,[13],1.01
same,normalized growth,[14],1.06
same,normalized growth,[15],1.06
same,normalized growth,[16],1.01
same,normalized growth,[17],1
same,normalized growth,[18],0.937
same,normalized growth,"S. cerevisiae deletion strains, locus YMR307W, strain GAS1, hits give low values",1.07
same,normalized growth,[19],1
same,normalized growth,[20],1.05
same,normalized growth,[21],1.01
same,normalized growth,[22],1.03
same,normalized growth,[23],0.904
same,normalized growth,"S. cerevisiae deletion strains, locus YPL241C, strain CIN2, hits give low values",1.01
same,normalized growth,[24],1.09
same,normalized growth,[25],1.02
